Data on 97 molecules can be found in PubChem BioAssay AID1779 (Sanford-Burnham Center for Chemical Genomics, 2009).

In all, about 290,000 compounds went through this assay and about 160 (0.055%) were called active. This excerpt belongs to a sample that is enriched for actives. A number with no mark means an inactive call. No stated cut-off is given here; in the data, active means inhibition above about 50%; inactive means the rest.

Usually inhibition stands for the change of the read-out against control, counted positive when it falls.

Tyrosine-protein phosphatase non-receptor type 22 (Homo sapiens), sequence (Q9Y2R2 whole entry, looked up): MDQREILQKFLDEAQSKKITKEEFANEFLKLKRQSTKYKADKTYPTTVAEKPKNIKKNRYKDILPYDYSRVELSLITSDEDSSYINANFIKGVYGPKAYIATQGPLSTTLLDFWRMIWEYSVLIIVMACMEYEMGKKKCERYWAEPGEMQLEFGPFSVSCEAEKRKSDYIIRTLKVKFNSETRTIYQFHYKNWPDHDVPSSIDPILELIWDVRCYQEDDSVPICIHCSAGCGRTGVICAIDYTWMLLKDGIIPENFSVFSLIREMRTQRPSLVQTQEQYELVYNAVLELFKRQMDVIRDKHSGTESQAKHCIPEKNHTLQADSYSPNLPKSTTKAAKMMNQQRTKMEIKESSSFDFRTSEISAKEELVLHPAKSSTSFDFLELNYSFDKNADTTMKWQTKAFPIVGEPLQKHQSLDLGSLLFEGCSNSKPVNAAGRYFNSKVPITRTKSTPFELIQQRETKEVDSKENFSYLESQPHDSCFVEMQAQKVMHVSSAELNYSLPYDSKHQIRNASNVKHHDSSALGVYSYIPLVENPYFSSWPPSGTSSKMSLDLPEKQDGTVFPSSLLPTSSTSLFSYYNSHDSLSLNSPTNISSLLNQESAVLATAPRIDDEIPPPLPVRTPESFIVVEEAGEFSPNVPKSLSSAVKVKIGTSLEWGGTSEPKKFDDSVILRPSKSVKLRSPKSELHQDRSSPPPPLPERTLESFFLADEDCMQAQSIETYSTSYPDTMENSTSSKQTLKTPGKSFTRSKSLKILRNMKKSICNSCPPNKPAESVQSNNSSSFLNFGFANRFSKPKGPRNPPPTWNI

The assay has as its target Tyrosine-protein phosphatase non-receptor type 22 (Homo sapiens) (UniProt Q9Y2R2). Description: PTPN22 lymphoid phosphatase activity blockers – biochemical, fluorescence intensity, uHTS (AID 1779).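 Further: plate controls were vehicle with enzyme for no effect and no enzyme for full effect.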 The following applies: recombinant LYP phosphatase, at 11.5 µM, active compounds read high.
For the molecule `Cn1c(=O)c2ncn(CC(=O)N/N=C/c3ccco3)c2n(C)c1=O`, the inhibition was -9.9%.
`CCOc1ccc(Cl)cc1/C=N/NC(=O)c1ccccc1`: the inhibition is -4.5%.
`CN(C)/C=N/NC(=O)c1ccccc1`: the inhibition was -9.5%.
Regarding `O=C1C2C(C(=O)N1/N=C/c1ccc([N+](=O)[O-])o1)C1C=CC2C12CC2` (configuration not stated), the inhibition is -11.3%.
As for `CSc1nsc(SCC(=O)Nc2cccc(C(C)=O)c2)n1`, the figure is 52.6% (active).
With `CCC(C)[C@H](NC(=O)[C@@H]1CSC2c3ccccc3C(=O)N21)C(=O)NCC1CCCO1` (some centres not stated) the figure was -11.5%; with `CCN1C(=O)C(CC(=O)Nc2ccc(OC)cc2)N(CCN2CCOCC2)C1=S` (configuration not stated), -9.2%; with `COc1ccc(CCNC(=O)CCC(=O)N2CCN(S(=O)(=O)c3ccccc3)CC2)cc1OC`, -4.5%.
Turning to `O=C(N/N=C/c1ccccn1)c1ccc(Cl)c(Cl)c1`, the inhibition was 72% (active).
As to `CCn1cc(Br)c(C(=O)NC(=S)Nc2ccc(C(=O)OC)cc2)n1`, the inhibition was 65.2% (active).
With `CC(=O)CCn1cnc([N+](=O)[O-])n1` the figure was -3.7%; with `CCOC(=O)c1ccc(NC(=S)NC(=O)c2nn(CC)cc2Br)cc1`, 1.9%.
As for `Nc1nc(NCCN2CCOCC2)nc(NCc2ccccc2)c1[N+](=O)[O-]`, the figure is -6%; as for `Cn1nc(-c2ccc(Cl)cc2)nc2c(=O)n(C)c(=O)nc1-2`, -0.7%.
As for `COc1ccc(C2CC(c3cccs3)=NN2C(=O)CSc2nncn2C)cc1OC` (configuration not stated), the figure is 7.7%; as for `COc1ccc(Cn2c3nc4ccccc4nc3c3c(=O)n(Cc4ccco4)cnc32)cc1`, 24.1%.
With `CCn1ncc(/C=N\NC(=O)COc2cc(C)cc(C)c2)c1C`, the inhibition was -3.6%.
In the case of `COC(=O)CNC(=O)c1ccc(C)s1`, the inhibition was -7.8%.
With `COc1ccc(/C=N\NC(=O)COc2ccccc2)c(C(=O)O)c1OC` the figure was 2.3%.
With `O=C(Nc1cc(Cl)cc(Cl)c1)C(NCC1CCCO1)c1ccccc1` (configuration not stated) the figure was 0%; with `O=C(O)c1cccc(NC(=O)c2ccc3c(c2)C(=O)N(c2cccc([N+](=O)[O-])c2)C3=O)c1`, -2%.
As for `COc1ccc(N(CC(=O)NC(C)C)C(=O)CCC(=O)Nc2ccccn2)cc1`, the figure is 67.8% (active); as for `CSCC[C@H](NC(=O)Nc1cccc(Br)c1)C(=O)O`, -3.3%; as for `Clc1ccc(-c2ccn[nH]2)cc1`, -8.1%.
As for `N=c1c(S(=O)(=O)c2ccc(Br)cc2)cc2c(=O)n3ccccc3nc2n1Cc1ccccc1`, the inhibition is -5.4%.
As for `O=C(c1ccco1)N1CCN(C(=O)C2CC(=O)N(c3ccc(Cl)cc3)C2)CC1` (configuration not stated), the figure is -14.5%; as for `O=C(CCCCn1c(=O)c2ccccc2n(Cc2ccccc2)c1=O)NC1CCN(Cc2ccccc2)CC1`, -1.4%; as for `Cc1noc(NS(=O)(=O)c2ccc(NC(=O)c3nn(-c4ccccc4)ccc3=O)cc2)c1C`, 53.3% (active).
As for `O=S(=O)(c1ccc(Br)cc1)c1nc(-c2ccccc2)oc1NCCN1CCOCC1`, the figure is -4.8%; as for `COc1ccc(-c2cc(C)no2)cc1S(=O)(=O)N1CCN(c2ccccn2)CC1`, -10.6%.
With `CCCc1nc2ccc([N+](=O)[O-])cc2[nH]1` the figure was -5.4%.
As to `N#C/C(=C\c1ccc(OCc2ccc(F)cc2)cc1)C(=O)Nc1cccc(C(=O)O)c1`, the inhibition was 5.5%.
With `CN(C(=O)COc1cc(C(F)(F)F)nn1C)c1ccccc1` the figure was -13.5%; with `Cc1ccccc1Cc1c(C)nc2ncnn2c1C`, -9%.
With `O=C(CNC(=O)c1ccc(Cl)cc1)NCC(F)(F)F` the figure was 68.8% (active).
Consider `COc1ccc(CNC(=O)c2cc(-c3cc(C)cc(C)c3O)n[nH]2)cc1`, for which the inhibition was 4%.
For the molecule `CC(=O)/C=C(\C)NCCNc1c(F)c(F)c(CO)c(F)c1F`, the inhibition was -3.3%.
As for `Cc1cccn2c(=O)c3cc(C(=O)NC4CCCCC4)c(=N)n(CCN4CCOCC4)c3nc12`, the figure is -35.6%; as for `O=C(COc1ccccc1F)Nc1cc(S(=O)(=O)N2CCOCC2)ccc1N1CCOCC1`, -1.3%; as for `O=C(O)CCCNc1cc(N2CCC3(CC2)OCCO3)c2noc3c2c1C(=O)c1ccccc1-3`, 75.6% (active).
`O=C(O)CCCN1C(=O)/C(=C\c2ccc(-c3nc4ccccc4s3)o2)SC1=S`: the inhibition is 6.8%.
With `O=C(c1ccncc1)N1CCN(C(=O)c2ccncc2)CC1` the figure was 67% (active); with `Cc1ccccc1NS(=O)(=O)c1cc(S(C)(=O)=O)ccc1Cl`, -0.4%.
`Cc1ccc(OCC(=O)N/N=C\c2ccco2)c(C)c1`: the inhibition is 51.3% (active).
As for `O=S(=O)(/C=C/c1ccccc1)NC1CCCCCCC1`, the figure is -7.9%.
As for `O=C1C2C(C(=O)N1/N=C/c1cc([N+](=O)[O-])ccc1O)C1C=CC2C12CC2` (configuration not stated), the figure is 0.1%.
As for `C[C@H](NC(=O)Nc1cccc(C(F)(F)F)c1)C(=O)O`, the figure is -5.3%; as for `O=c1c(-c2ccccc2)c(O)c2c(n1-c1ccccc1)CCCC2`, 66.2% (active); as for `O=C(NNc1c(Cl)cccc1Cl)c1cccs1`, -4.8%.
`COc1cc(/C=C/C(=O)OCC(=O)c2c(N)n(C)c(=O)n(C)c2=O)ccc1O`: the inhibition is 2.2%.
As for `N#C/C(=C\c1ccccc1OCc1ccc(C(=O)O)cc1)c1ccccc1`, the figure is -4.4%.
Regarding `CC(C)CNC(=O)C1CCCN(C(=O)NCc2ccccc2)C1` (configuration not stated), the inhibition is -8.2%.
`CC(=O)NNc1ncnc2c1cnn2-c1ccccc1`: the inhibition is 1.3%.
Regarding `O=C1CCC(c2ccccc2)N1C(=O)c1cccnc1` (configuration not stated), the inhibition is 87.4% (active).
`Cc1nnc(C)n1/N=C/c1ccccc1`: the inhibition is -11%.
As for `Cc1ccc(C)c(CN2C(=O)COc3ccccc32)c1`, the figure is -5.6%.
With `CC(=O)N(CC(=O)O)c1ccccc1` the figure was -0.7%.
With `CCC(C)NCCOCCOc1ccc(Cl)cc1Br` (configuration not stated) the figure was -3.3%.
With `COc1cccc(/C=N/NC(=O)c2ccc([N+](=O)[O-])cc2Cl)c1O`, the inhibition is 9%.
As for `Cc1cccc(C)c1N1CCN(c2n[nH]c(N)n2)CC1`, the figure is -8.3%; as for `COc1cc(OC)cc(C(=O)NCCN2C(=O)S/C(=C\c3cccs3)C2=O)c1`, 0.8%.
As for `CCC(=O)NCCc1cc2ccc(C)c(C)c2[nH]c1=O`, the figure is 1.7%; as for `COC(=O)C1CCN(Cc2ccc(OCCCN3CCN(c4ccc([N+](=O)[O-])cc4)CC3)cc2)CC1`, 78.6% (active); as for `COc1ccc(CNC(=O)Cc2ccc(NC(=O)C3=C(C)OCCS3)cc2)cc1`, -1.9%.
With `O=C(Nc1ccc2c(c1)OCO2)c1ccccc1SCC(=O)N1CCCC1` the figure was 0.1%; with `Cc1ccc2c(c1)N(C(=O)CCC(=O)NCc1cccc(Cl)c1)CC(C)O2` (configuration not stated), -4%.
In the case of `COCCN1C(=O)/C(=C2/C(=O)N(CC(=O)Nc3ccccc3Cl)c3ccccc32)SC1=S`, the inhibition is -3.5%.
With `COc1cc(/C=N/n2c(-c3ccccc3)n[nH]c2=S)cc(OC)c1OC` the figure was -1.8%; with `NC(=O)Nc1ccc(C(=O)OCC(=O)Nc2cccc(S(=O)(=O)NC3=NCCCCC3)c2)cc1`, -1.2%.
As for `CCCOC(=O)c1c(-c2ccc(C)cc2C)csc1NC(=O)C1C2CCC(O2)C1C(=O)O` (configuration not stated), the figure is 66.6% (active); as for `COc1ccc(C(=O)n2ncc(C#N)c2N)cc1`, -0.2%; as for `CCCc1nc(SCC(=O)c2ccc(OC)cc2)c2c(=O)n(C)c(=O)n(C)c2n1`, 7.4%.
Turning to `Cc1csc2ncc(C(=O)N3CCCc4ccccc43)c(=O)n12`, the inhibition is -4%.
With `O=C(O)C1CCCCC1C(=O)Nc1ccc(Cl)cc1` (configuration not stated) the figure was -1.6%.
Turning to `Cc1ccc(NC(=O)C2CCCN2C(=O)NC2CCCCC2)cc1C` (configuration not stated), the inhibition is -7%.
With `Cc1ccccc1NC(=S)NC(NC(=O)c1ccccc1C)C(Cl)(Cl)Cl` (configuration not stated) the figure was -5.7%.
Turning to `CCOC(=O)CC1(NC(=O)c2cc(COc3cncc(Cl)c3)on2)CCCCC1`, the inhibition is 54.6% (active).
`Cc1cc(C)cc(Cn2ncc(Cl)c(Cl)c2=O)c1`: the inhibition is -5.9%.
As for `CS(=O)(=O)N(CC(=O)Nc1ccccc1Br)Cc1ccccc1`, the figure is -4.5%; as for `Cc1ccc(NC(=Nc2ccc(Br)cc2)N2CCOCC2)cc1C`, -2.9%; as for `CC1Cc2ccccc2N1CC(=O)Nc1ccc(S(=O)(=O)N(C)C)cc1` (configuration not stated), 0.3%.
As for `CCOc1c(O)ccc(C2NC(=O)N(C)C(C)=C2C(=O)OC)c1[N+](=O)[O-]` (configuration not stated), the figure is 4%; as for `CCC1CCCCN1CCCNC(=O)c1ccc(CS(=O)(=O)Cc2ccccc2F)o1` (configuration not stated), 56.2% (active); as for `COc1cc2c(cc1OC)C(C(=O)N1CCCCC1)C(c1ccccc1F)N(C)C2=O` (configuration not stated), 64.6% (active).
With `CCOC(=O)N1CCN(S(=O)(=O)c2cc(Br)cc3c2N(C(C)=O)C(C)C3)CC1` (configuration not stated), the inhibition is 3%.
`O=C(CCc1c[nH]c2ccccc12)OCc1cccc([N+](=O)[O-])c1`: the inhibition is -6%.
Take `Cc1ccc(-n2c(=O)c3cc4c(=O)n(-c5ccc(C)c(C)c5)c(=O)c4c(C(=O)c4ccc(C(=O)O)cc4)c3c2=O)cc1C`: the inhibition is 85.8% (active).
With `Cc1ccc(OCC(=O)N/N=C/c2ccco2)cc1` the figure was -5.1%; with `COc1ccc(-c2sc3ccccc3c2C#CC2(O)CCCCC2)cc1`, -5%.
As for `S=c1[nH]c(-c2ccc(Cl)cc2)cs1`, the figure is 74.6% (active); as for `O=C(Cc1cccs1)N1CCN(c2ccc(F)cc2)CC1`, -8.1%; as for `Cn1c(SCC(=O)N2CCN(c3ccccc3)CC2)nnc1-c1ccco1`, -8.2%.
For `COc1ccc2[nH]c(C)c(CCNC(=S)Nc3cc(C)ccc3C)c2c1`, the inhibition was 83.2% (active).
With `COc1ccccc1N1CCN(C(=O)C2CCN(C(=O)c3cccc(Cl)c3)CC2)CC1` the figure was -6.5%; with `CCc1nc2cc([N+](=O)[O-])c([N+](=O)[O-])cc2[nH]1`, 54.4% (active); with `O=C(CCCN1C(=O)/C(=C/c2cccs2)SC1=S)Nc1cc([N+](=O)[O-])ccc1O`, -12.6%.
With `CCCN1C(=O)COc2ccc(C(=O)c3ccccc3C(=O)O)cc21`, the inhibition was -4.6%.
